Source: PubChem BioAssay AID1159580 (chemical genetic matrix, 2015)
About 2,000 (36%) of roughly 5,500 compounds were called active. Roughly 18% stayed inconclusive and do not appear here. No stated cut-off is given here; in the data, active means normalized growth mostly below about 0.91 (no sharp cut-off); inconclusive means no clear call, values can overlap the other calls; inactive means mostly above about 0.92. The list shows a part of the results.

Assay: chemical genetic growth profiling, strain panel (AID 1159580);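 further: tested at 20 µM; growth read once vehicle control cultures reached saturation at 30 °C; 1 = growth at the plate median or of vehicle wells; lower values mean less growth of the strain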
Details: growth OD

Measured: normalized growth

Cc1cc(C(F)(F)F)c(C#N)c(=O)[nH]1
inactive: S. cerevisiae deletion strains, locus YAL013W, strain DEP1, hits give low values 1.02 | S. cerevisiae deletion strains, locus YBR229C, strain ROT2, hits give low values 1 | S. cerevisiae deletion strains, locus YCL061C, strain MRC1, hits give low values 1 | S. cerevisiae deletion strains, locus YDL101C, strain DUN1, hits give low values 0.995 | S. cerevisiae deletion strains, locus YDL134C, strain PPH21, hits give low values 1.01 | S. cerevisiae deletion strains, locus YDR150W, strain NUM1, hits give low values 0.982 | S. cerevisiae deletion strains, locus YEL061C, strain CIN8, hits give low values 1 | S. cerevisiae deletion strains, locus YGR078C, strain PAC10, hits give low values 1 | S. cerevisiae deletion strains, locus YHR030C, strain SLT2, hits give low values 1.01 | S. cerevisiae deletion strains, locus YHR087W, strain rtc3, hits give low values 1 | S. cerevisiae deletion strains, locus YJL187C, strain SWE1, hits give low values 1 | S. cerevisiae deletion strains, locus YJR043C, strain POL32, hits give low values 0.997 | S. cerevisiae deletion strains, locus YJR075W, strain HOC1, hits give low values 1.03 | S. cerevisiae deletion strains, locus YKL190W, strain CNB1, hits give low values 1.01 | S. cerevisiae deletion strains, locus YLR039C, strain RIC1, hits give low values 1.04 | S. cerevisiae deletion strains, locus YLR058C, strain SHM2 (second series), hits give low values 1 | S. cerevisiae deletion strains, locus YLR085C, strain ARP6, hits give low values 1.03 | S. cerevisiae deletion strains, locus YLR262C, strain YPT6, hits give low values 1.03 | S. cerevisiae deletion strains, locus YML094W, strain GIM5, hits give low values 0.997 | S. cerevisiae deletion strains, locus YMR219W, strain ESC1, hits give low values 1.01 | S. cerevisiae deletion strains, locus YMR263W, strain SAP30, hits give low values 0.963 | S. cerevisiae deletion strains, locus YNL128W, strain TEP1, hits give low values 1.02 | S. cerevisiae deletion strains, locus YNL153C, strain GIM3, hits give low values 1 | S. cerevisiae deletion strains, locus YNL298W, strain CLA4 (second series), hits give low values 1.02 | S. cerevisiae deletion strains, locus YNL322C, strain KRE1, hits give low values 1 | S. cerevisiae deletion strains, locus YNR030W, strain Alg12, hits give low values 1.02 | S. cerevisiae deletion strains, locus YOL006C, strain TOP1, hits give low values 1.06 | S. cerevisiae deletion strains, locus YPL055C, strain LGE1, hits give low values 1.02 | S. cerevisiae deletion strains, locus YPL241C, strain CIN2, hits give low values 0.941 | S. cerevisiae deletion strains, locus YPR135W, strain CTF4, hits give low values 1.06 | S. cerevisiae strains, strain wild type, hits give low values 1.02
